From PubChem BioAssay (NCATS) come the findings set out here.

The test system of experiment [1] is PA-1. The experiment is described as follows: Primary qHTS to identify gynecologic anti-cancer compounds using libraries of approved drugs and bioactive compounds (AID 1345084). Note: nearly all actives have a fitted effect of over 55% in size. Conditions: Gynecologic cancer cell panel viability, ATPlite luminescence, 48 h; series mostly up to 57.5 µM. Put shortly: (§1)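 48 h compound exposure at 37 C, 5% CO2; five-point qHTS. ATPlite luminescence readout of cell ATP.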
(In general: Quantitative high-throughput screening tests each substance at several concentrations.)

In experiment [2] the test system is SKOV3. Described as above. The settings on record: Gynecologic cancer cell panel viability, ATPlite luminescence, 48 h; series mostly up to 57.5 µM. The method in brief: as §1
The subject of experiment [3] is Tov-21-G. The experiment is described as above. Conditions: Gynecologic cancer cell panel viability, ATPlite luminescence, 48 h; series mostly up to 57.5 µM. Put shortly: as §1
On the technique in general: ATP-based viability assays read luminescence as a measure of living cells.

The test system of experiment [4] is Hek293T. The experiment is described as above. The settings on record: Gynecologic cancer cell panel viability, ATPlite luminescence, 48 h, control line for the selectivity index; series mostly up to 57.5 µM. Put shortly:
as §1

The subject of experiment [5] is JEG-3. The description is as above. The settings on record: Gynecologic cancer cell panel viability, ATPlite luminescence, 48 h; series mostly up to 57.5 µM. Put shortly:
as §1

The test system of experiment [6] is OV90. The experiment is described as above. Conditions: Gynecologic cancer cell panel viability, ATPlite luminescence, 48 h; series mostly up to 57.5 µM. Put shortly: as §1
Experiment [7] has as its system HeLa. Described as above. Conditions: Gynecologic cancer cell panel viability, ATPlite luminescence, 48 h; series mostly up to 57.5 µM. The method in brief: as §1
Experiment [8] in a line: Drug repurposing screens with cells derived from glioblastoma tumor samples (AID 1345199). For activity, negative = cell killing: % is set by controls: 0 for no effect and ±100 for the full control effect. Note: nearly all actives have a fitted effect of over 40% in size. Conditions: GBM patient neurospheres viability, ATP luminescence, 48 h. The method in brief:
(§2)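 Four patient lines of CD133+ GBM neurospheres were screened at several concentrations; hits were retested in those lines plus three slower-growing GBM lines, using 48-hour treatment and ATP-based viability.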

Experiment [9] relates to Tov112D. The experiment is described as follows: Primary qHTS to identify gynecologic anti-cancer compounds using libraries of approved drugs and bioactive compounds (AID 1345084). Note: nearly all actives have a fitted effect of over 55% in size. The settings on record: Gynecologic cancer cell panel viability, ATPlite luminescence, 48 h; series mostly up to 57.5 µM. Put shortly: as §1
Experiment [10] can be described thus: qHTS assay to identify inhibitors of the type 1 interferon - major histocompatibility complex class I in skeletal muscle: Counter screen cell viability and HiBit confirmation (AID 1347412). Note: nearly all actives have a fitted effect of over 60% in size. Conditions: iHSKM muscle cells + IFN-b, HiBiT or CellTiter-Glo, 24 h; HiBiT. The method in brief: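 Duplicate plates, pinned identically: one read for HiBiT-tagged endogenous HLA-B luminescence, the other for ATP-content viability via CellTiter Glo. Cells were genome-engineered human myoblasts given 4 ng/ml IFN-b; compounds 12-pt, 1:3 from 46 uM final; 24 hr exposure.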

In experiment [11] the test system is astro. Kind of experiment: Drug repurposing screens with cells derived from glioblastoma tumor samples (AID 1345199). For activity, negative = cell killing: % is set by controls: 0 for no effect and ±100 for the full control effect. Note: nearly all actives have a fitted effect of over 40% in size. Conditions: viability, ATP luminescence, 48 h; series mostly up to 45.9 µM. The method in brief:
as §2

Where [12] appears, read: at 45.9 µM (top of the series), tumour line B.
[13] abbreviates: at 45.9 µM (top of the series), tumour line D.

Results filed as inconclusive are left out. A number with no mark means an inactive call. Active and inactive are the calls of the source. Calls come from the whole dose curve; as a rule, active = well fitted curve in the direction sought with a large enough effect; inconclusive = small, poorly fitted or top-dose-only effect, or another doubt; inactive = no such curve, though single readings can be large; an effect the other way counts as inactive or inconclusive.
Potency is the fitted concentration of half-maximal effect.

Regarding `COc1ccc(-c2cc3onc(-c4ccncc4)c3c(=O)n2C)cc1`, the Potency result in experiment [1] and in experiment [3] was “inactive” each time. In addition, the Potency in experiment [2] was 1.78 µM (active).
Consider `N#CC(CCCN1CCC(O)(c2ccc(Cl)cc2)CC1)(c1ccccc1)c1ccccc1`, for which the Potency result in experiment [4], in experiment [5], in experiment [1] and in experiment [3] was “inactive” throughout. In experiment [6], the Potency was 15.8 µM (active).
`C=CS(=O)(=O)NC1CCN(C(=O)CNc2cc(I)c(Cl)cc2OC)CC1`: the Potency result in experiment [5] and in experiment [2] was “inactive” each time. Also, the Potency in experiment [1] is 10 µM (active).
Regarding `C=C1C(=O)O[C@@H]2C3=C(C)CCC[C@]3(C)CC[C@@]12O`, the Potency result in experiment [7], in experiment [5] and in experiment [2] was “inactive” each time.
For the compound `COC(=O)N1CCC(n2ncc3c(N4CCOCC4)nc(-c4ccc(NC(=O)NC5CC5)cc4)nc32)CC1`, the Potency in experiment [4] is 0.631 µM (active); in [6], 0.501 µM (active); in [1], 1.41 µM (active). The Potency result in [5] is “inactive”.
`CCCCCCCCCCCCCCCC(=O)OC[C@H](O)[C@H]1OC(=O)C(O)=C1O`: the values for the activity, negative = cell killing in [8] (setting [12]) and in experiment [8] (setting [13]) were -21.6% and -24.1%, respectively.
Regarding `CC(=O)OC1[C@H]2[C@@H](C[C@@H](C)[C@@H]3C=CC(=O)[C@@]13C)OC(=O)[C@@H]2C` (some centres not stated), the Potency result in [6] was “inactive”. Moreover, in [1], the Potency was 35.5 µM (active).
As to `CC(=O)O[C@H]1[C@H](O)C[C@@]2(C)C(CC[C@]3(C)C2CC=C2C4CC(C)(C)CC[C@]4(C(=O)O)CC[C@]23C)C1(C)C` (some centres not stated), in [6], the Potency result is “inactive”. In experiment [2], the Potency was 11.2 µM (active).
Consider `Oc1ccc(-c2cnc3ccc(NCc4ccco4)nn23)cc1`, for which the Potency result in experiment [5] and in experiment [6] was “inactive” each time. The Potency in [1] was 28.2 µM (active); in [2], 14.1 µM (active).
Regarding `Oc1cccc(C2NC(=S)Nc3cccc(F)c32)c1` (configuration not stated), the values for the Potency in experiment [5] and in [9] were 22.4 µM (active) and 10 µM (active), respectively. Also, the Potency result in [6] is “inactive”.
For `O=C(NC1CCN(CCCCC2(C(=O)NCC(F)(F)F)c3ccccc3-c3ccccc32)CC1)c1ccccc1-c1ccc(C(F)(F)F)cc1`, the Potency in [1] was 31.6 µM (active).
For the compound `COc1cccc(-c2cc(F)ccc2C2Cc3nc(N)nc(C)c3C(=O)N2)n1` (configuration not stated), the Potency in [4] is 0.282 µM (active); in experiment [1], 0.355 µM (active); in experiment [3] it was 0.282 µM (active); in [10], 0.0222 µM (active).
Turning to `O=c1ccc2ccc(OCCCCN3CCN(c4cccc5sccc45)CC3)cc2[nH]1`, the Potency entry in [7], in experiment [5], in experiment [1], in experiment [3] and in experiment [9] was “inactive” throughout.
As to `COc1cc(CCC2=NN=C(NC(=O)c3ccc(N4C[C@@H](C)N[C@@H](C)C4)cc3)C2)cc(OC)c1`, the results for the Potency in [7], in experiment [2] and in [3] were 20 µM (active), 12.6 µM (active) and 22.4 µM (active), respectively.
For the compound `COc1cc(NC(=O)c2cccc(-n3cc(NC(=O)Nc4cccc(C)c4)cn3)c2)cc(OC)c1OC`, the Potency result in experiment [6] and in [1] was “inactive” throughout.
On to `CC1=C(C(=O)OCCN(Cc2ccccc2)c2ccccc2)C(c2cccc([N+](=O)[O-])c2)C(P2(=O)OCC(C)(C)CO2)=C(C)N1` (configuration not stated), for which, in [8] (setting [12]), the activity, negative = cell killing was 19%.
Take `O=C(c1ccccc1)c1c(O)cc(O)cc1O[C@@H]1O[C@H](CO)[C@@H](O)[C@H](O)[C@H]1O`: the Potency in experiment [1] and in [9] was 11.2 µM (active) each time. In experiment [2], the Potency result is “inactive”.
In the case of `CC[C@@H](C)Nc1cc(C(=O)NC2CC3CCC(C2)N3c2ccc(C(=O)C3CC3)cn2)c(C)cc1C(N)=O` (some centres not stated), the Potency in experiment [6] is 0.316 µM (active); in [1], 0.355 µM (active); in experiment [3], 0.398 µM (active).
Regarding `O=C(Nc1cccc(C(F)(F)F)c1)Nc1ccc(Br)cc1-c1nn[nH]n1`, the Potency result in experiment [5] is “inactive”.
`C=C1C(=O)O[C@H]2/C=C(/C)[C@@H](OC(C)=O)C/C=C(\C)C[C@@H](OC(=O)/C(=C/C)COC(=O)/C(=C/C)CO)[C@@H]12`: the Potency entry in experiment [7] and in experiment [6] was “inactive” throughout. In addition, the Potency in [3] was 8.91 µM (active).
Turning to `COCc1c(Cl)ccc2c1CC[C@H]2c1ncc[nH]1`, in [6], the Potency entry is “inactive”. Besides, the Potency in experiment [3] was 10 µM (active).
`O=C(Nc1cccc2cccnc12)c1ccc(N2C(=O)[C@@H]3C4C=CC(C4)[C@@H]3C2=O)cc1`: the Potency in experiment [5] and in experiment [3] was 31.6 µM (active) each time.
Consider `COc1ccc(CCc2nc3c(C)c(-c4c(C)noc4C)c(C)cc3n2CCN2CCOCC2)cc1`, for which the Potency result in experiment [7] and in experiment [6] was “inactive” throughout.
For the compound `COc1cc(O)c2c(c1)C1OC1C[C@H](O)[C@H](O)C(=O)/C=C\C[C@H](C)OC2=O` (some centres not stated), the Potency entry in experiment [7] and in experiment [2] was “inactive” each time. Moreover, the Potency in experiment [3] is 17.8 µM (active).
`C/C1=C\CCC2=CC(OC2=O)C(C)(C)/C=C/C1=O` (configuration not stated): the Potency entry in experiment [7] and in [9] was “inactive” each time. In addition, in experiment [1], the Potency is 31.6 µM (active).
On to `CCCc1cc(C)[nH]c(=O)c1CNC(=O)c1cc(-c2ccnc(N3CCN(C)CC3)c2)cc2c1cnn2C(C)C`, for which the Potency in experiment [7] was 35.5 µM (active); in experiment [1], 25.1 µM (active); in [3], 31.6 µM (active).
As to `C=C1C(=O)O[C@@H]2[C@H]3C(C)=CC(=O)C3=C(C)CC[C@@H]12`, the Potency result in [7] and in experiment [9] was “inactive” each time. Also, in experiment [3], the Potency was 28.2 µM (active).
As to `Cc1cc(-n2c(=O)[nH]c(=O)n(C)c2=O)ccc1Oc1ccc(S(=O)(=O)C(F)(F)F)cc1`, the Potency in experiment [8] (tumour line C) is 20.6 µM (active).
With `CCCCCCCC(=O)CC[C@@H]1[C@@H](C/C=C\CCCC(=O)OC(C)C)[C@@H](O)C[C@H]1O`, in experiment [8] (tumour line D), the Potency was 15.8 µM (active).
Regarding `NCCCC(=O)O`, the activity, negative = cell killing in experiment [8] (setting [12]) was -13.9%; in experiment [8] (setting [13]), -9.35%; in experiment [8] (at 46 µM (top of the series), tumour line A), 3.28%; in experiment [8] (at 46.1 µM (top of the series), tumour line C) it was -16.7%. Moreover, in experiment [11], the Potency result is “inactive”.
